# PubChem BioAssay
# For part of these data: Entries with a potency or affinity are not part of this list. The source made the active and inactive calls.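 Rule for the calls, unless noted: active = compound raising the membrane signal above positive-control mean plus 3 SD in both repeats, and a primary screen hit; inactive = the rest.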
# What was measured:
# [1] = tested on: TRPC4 beta (transient receptor potential cation channel C4), mouse; experiment: activators of mouse TRPC4 channel, confirmation, cell-based, Fluo4 calcium, HEK293 TRPC4beta/mu-opioid, duplicates, 10 µM (AID 2426;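 active = fluorescence ratio normalized to control raised more than 50% in primary screen plus both repeat runs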;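 for activation: percent rise of integrated ratio over buffer wells lacking compound which define 0%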); conditions: Fluo4 calcium fluorescence, at 10 µM; stronger effect = higher value
# [2] = tested on: transient receptor potential cation channel C4 beta (TRPC4), mouse; experiment: activators of mouse TRPC4 channel, confirmation, cell-based, second round, Fluo4, HEK293 TRPC4beta/mu-opioid, 1 µM (AID 2461;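 active = primary screen active and over 50% activation in each of two duplicate runs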;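 for activation: 0% = wells without test compound as baseline of integrated fluorescence ratio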); conditions: Fluo4 calcium fluorescence, at 1 µM; stronger effect = higher value
# [3] = tested on: TRPC4 (transient receptor potential cation channel C4 beta), mouse; experiment: positive allosteric modulators of mouse TRPC4, confirmation, cell-based, second round, Fluo-4, HEK293 TRPC4beta/mu-opioid, 1 µM (AID 2554;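 active = primary screen hit whose fluorescence ratio, in both repeats, exceeds the weak agonist control mean by 3 SD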); conditions: DAMGO EC20, Fluo-4 calcium flux, at 1 µM; stronger effect = higher value
# [4] = tested on: TRPC4 beta (transient receptor potential cation channel C4), mouse; experiment: positive allosteric modulators of mouse TRPC4, confirmation, cell-based, Fluo-4, HEK293 TRPC4beta/mu-opioid (AID 2555;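 active = primary screen hit whose calcium fluorescence ratio, in both repeats, exceeds the weak agonist control mean by 3 SD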); conditions: DAMGO EC20, Fluo-4 calcium flux, at 10 µM; stronger effect = higher value
# [5] = target: Short transient receptor potential channel 4 (Mus musculus) (UniProt Q9QUQ5); experiment: inhibitors of mouse TRPC4 channel, confirmation, cell-based, Fluo4, HEK293 TRPC4beta/mu-opioid (AID 2636;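 active = calcium signal cut by more than 3 SD below the full-agonist control yet still positive, in both repeats and the earlier primary screen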); conditions: DAMGO, Fluo4 calcium flux, at 10 µM; stronger effect = higher value
# [6] = target: Short transient receptor potential channel 4 (Mus musculus) (UniProt Q9QUQ5); experiment: inhibitors of mouse TRPC4 channel, confirmation, cell-based, second round, Fluo4, HEK293 TRPC4beta/mu-opioid, 1 µM (AID 2637;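 active = calcium signal ratio cut to more than 3 SD under the fully stimulated control mean yet still positive, in both repeats and the primary screen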); conditions: Fluo4 calcium flux, DAMGO, at 1 µM; stronger effect = higher value
# [7] = target: Short transient receptor potential channel 4 (Mus musculus) (UniProt Q9QUQ5); experiment: mouse TRPC4 channel activators, dose response, cell-based, HEK293 TRPC4/mu-opioid, Fluo-4 calcium (AID 434937;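 active = primary screen activator hit with a dose response curve and TRPC4 channel activation at any tested dose; inactive = no activation, no dose response, or not a primary hit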)
# [8] = target: Short transient receptor potential channel 4 (Mus musculus) (UniProt Q9QUQ5); experiment: mouse TRPC4 channel inhibitors, dose response, cell-based, HEK293 TRPC4/mu-opioid, Fluo-4 calcium (AID 434942;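 active = primary screen inhibitor hit that blocks the TRPC4 channel at some tested dose, yielding a dose curve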)
# [9] = target: Short transient receptor potential channel 6 (Mus musculus) (UniProt Q61143); experiment: inhibition of mouse TRPC6 channel, confirmation, selectivity assay for TRPC4 inhibitor project, cell-based, HEK293, membrane potential dye, duplicate (AID 434948;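 active = active in primary screen and both duplicates, each dropping signal beyond three positive-control SD with fluorescence still positive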); conditions: HEK293 TRPC6, membrane potential dye fluorescence, at 10 µM, stimulated with maximal-effect acetylcholine; stronger effect = higher value
# [10] = target: Short transient receptor potential channel 6 (Mus musculus) (UniProt Q61143); experiment: activation of mouse TRPC6 channel, confirmation, selectivity assay for TRPC4 activator project, cell-based, HEK293, membrane potential dye, duplicate (AID 434950;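 active = membrane potential signal rise above negative control mean plus 3 SD in both duplicates, also active in the earlier TRPC4 screen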;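 for activation: 0% = buffer only wells and 100% = acetylcholine maximal-effect wells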); conditions: HEK293 TRPC6, membrane potential fluorescence, at 10 µM; stronger effect = higher value
# [11] = target: Short transient receptor potential channel 6 (Mus musculus) (UniProt Q61143); experiment: TRPC6 potentiation by TRPC4 potentiator hits, confirmation, selectivity assay for TRPC4 potentiator project, HEK293 cells, membrane potential dye, duplicate (AID 434952); conditions: HEK293 TRPC6, membrane potential dye fluorescence, at 10 µM, maximal acetylcholine added after compound; stronger effect = higher value
# [12] = target: Short transient receptor potential channel 4 (Mus musculus) (UniProt Q9QUQ5); experiment: calcium flux activators in TRPC4/5HT1a cells, counter-screen for TRPC4 activator project, cell-based, second counter screen, HEK293 TRPC4/5HT1a, Fluo-4 (AID 434977;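 active = calcium signal rise above buffer-control mean plus 5 SD in both duplicates, and also a hit in the primary screen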;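 for activation: plate controls were assay buffer for no effect and maximal serotonin response for full effect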); conditions: Fluo-4 calcium flux, at 10 µM; stronger effect = higher value
# [13] = calcium flux inhibitors in TRPC4/5HT1a cells, confirmation, counter-screen for TRPC4 inhibitor project, cell-based, second counter screen, HEK293 TRPC4/5HT1a, Fluo-4 (AID 434978;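 active = primary screen active whose calcium signal fell more than 3 SD beyond the full-serotonin control mean in both duplicate plates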;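 note: serotonin given first at submaximal then at maximal dose after compound preincubation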); conditions: Fluo-4 calcium flux, at 10 µM, serotonin added to trigger calcium flux; stronger effect = higher value
# [14] = tested on: TRPC4 (mouse), co-expressed with 5HT1a in HEK293; experiment: calcium flux potentiators in TRPC4/5HT1a cells, confirmation, counter-screen for TRPC4 potentiator project, cell-based, second counter screen, HEK293 TRPC4/5HT1a, Fluo-4 (AID 434979;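 active = signal rise over 3 SD above mean of control wells given weak agonist, in both repeats and first screen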); conditions: Fluo-4 calcium flux, at 10 µM, serotonin added at its EC20 dose; stronger effect = higher value
# [15] = calcium flux activation in mu-opioid HEK293 cells, confirmation, counter-screen for TRPC4 activator project, cell-based, HEK293 mu-opioid receptor line (AID 449723;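 active = hit in primary screen, with calcium signal over 5 SD above buffer well mean in both duplicates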;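 note: counter screen cells carry the mu-opioid receptor alone and lack TRPC4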); conditions: Fluo-4 calcium fluorescence, at 10 µM; stronger effect = higher value
# [16] = calcium flux enhancement in mu-opioid HEK293 cells, confirmation, counter-screen for TRPC4 allosteric potentiator project, cell-based, HEK293 mu-opioid receptor line (AID 449724;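 active = calcium signal rise more than 3 SD above the low-dose agonist control mean, in both duplicate plates and the primary screen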); conditions: Fluo-4 calcium flux, at 10 µM, compound added before EC20 DAMGO stimulus; stronger effect = higher value
# [17] = target: Short transient receptor potential channel 4 (Mus musculus) (UniProt Q9QUQ5); experiment: TRPC4 positive allosteric modulators, dose response, cell-based, HEK293 TRPC4/mu-opioid, Fluo-4 calcium, EC20 DAMGO (AID 434941;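 active = earlier screen potentiator hit that boosts the TRPC4 ion channel at some dose, with a dose response; inactive = no potentiation, no dose response, or not a prior hit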;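 note: calcium entry triggered by an EC20 dose of DAMGO at the co-expressed mu-opioid receptor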)
# Short transient receptor potential channel 6 (Mus musculus), sequence (Q61143 whole entry, looked up): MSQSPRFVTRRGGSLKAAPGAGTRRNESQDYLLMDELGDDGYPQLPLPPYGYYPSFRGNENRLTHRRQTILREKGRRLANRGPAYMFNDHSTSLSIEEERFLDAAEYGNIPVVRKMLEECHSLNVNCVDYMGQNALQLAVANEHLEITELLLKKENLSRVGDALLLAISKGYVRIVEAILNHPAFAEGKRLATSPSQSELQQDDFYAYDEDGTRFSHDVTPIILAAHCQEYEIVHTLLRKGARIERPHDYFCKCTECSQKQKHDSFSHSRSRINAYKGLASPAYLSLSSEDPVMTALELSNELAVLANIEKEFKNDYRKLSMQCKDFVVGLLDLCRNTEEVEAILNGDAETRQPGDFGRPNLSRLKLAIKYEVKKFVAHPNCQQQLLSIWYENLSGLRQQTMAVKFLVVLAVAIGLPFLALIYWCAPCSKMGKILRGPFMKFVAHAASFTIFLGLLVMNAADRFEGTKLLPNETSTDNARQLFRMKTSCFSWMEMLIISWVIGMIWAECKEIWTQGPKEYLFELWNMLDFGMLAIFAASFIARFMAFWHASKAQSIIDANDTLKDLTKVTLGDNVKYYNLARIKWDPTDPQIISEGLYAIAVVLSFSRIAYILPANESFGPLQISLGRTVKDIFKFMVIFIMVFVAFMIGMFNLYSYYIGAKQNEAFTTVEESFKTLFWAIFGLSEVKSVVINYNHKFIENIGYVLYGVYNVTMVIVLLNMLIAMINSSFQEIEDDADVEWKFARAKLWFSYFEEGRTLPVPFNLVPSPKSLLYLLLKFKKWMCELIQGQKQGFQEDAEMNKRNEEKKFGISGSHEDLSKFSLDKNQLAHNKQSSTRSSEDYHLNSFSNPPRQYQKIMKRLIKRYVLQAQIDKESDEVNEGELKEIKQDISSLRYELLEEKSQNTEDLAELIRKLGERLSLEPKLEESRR
# Short transient receptor potential channel 4 (Mus musculus), sequence (Q9QUQ5 whole entry, looked up): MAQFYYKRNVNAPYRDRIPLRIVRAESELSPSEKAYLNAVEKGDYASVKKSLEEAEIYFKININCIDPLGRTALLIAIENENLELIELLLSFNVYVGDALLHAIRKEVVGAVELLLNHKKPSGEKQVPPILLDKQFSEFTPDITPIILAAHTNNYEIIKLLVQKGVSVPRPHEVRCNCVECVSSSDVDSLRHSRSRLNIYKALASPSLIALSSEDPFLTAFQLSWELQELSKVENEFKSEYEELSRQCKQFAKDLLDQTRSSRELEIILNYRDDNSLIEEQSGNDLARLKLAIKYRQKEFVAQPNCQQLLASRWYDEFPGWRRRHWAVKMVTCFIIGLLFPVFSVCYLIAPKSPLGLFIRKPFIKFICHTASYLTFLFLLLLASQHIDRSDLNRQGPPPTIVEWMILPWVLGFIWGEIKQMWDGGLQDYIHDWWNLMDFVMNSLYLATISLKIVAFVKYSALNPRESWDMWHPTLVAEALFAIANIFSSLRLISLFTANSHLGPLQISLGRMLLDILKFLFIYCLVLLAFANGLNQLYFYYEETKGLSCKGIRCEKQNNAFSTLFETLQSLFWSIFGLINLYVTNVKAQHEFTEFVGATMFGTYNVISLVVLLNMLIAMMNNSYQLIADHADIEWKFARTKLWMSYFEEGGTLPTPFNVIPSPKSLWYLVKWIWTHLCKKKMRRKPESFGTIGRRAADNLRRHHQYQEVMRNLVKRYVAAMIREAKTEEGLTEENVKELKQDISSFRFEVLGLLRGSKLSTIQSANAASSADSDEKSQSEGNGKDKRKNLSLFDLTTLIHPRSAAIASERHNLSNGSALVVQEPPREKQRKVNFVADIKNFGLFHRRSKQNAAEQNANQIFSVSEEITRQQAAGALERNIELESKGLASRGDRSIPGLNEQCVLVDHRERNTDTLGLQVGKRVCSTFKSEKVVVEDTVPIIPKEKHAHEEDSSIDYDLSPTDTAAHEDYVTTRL
compound,measurement,setting,value
Cc1cc(OCC(=O)NC2CCCCC2)ccc1Cl,outcome,[1],inactive
same,outcome,[2],inactive
same,outcome,[3],inactive
same,outcome,[4],inactive
same,outcome,[5],inactive
same,outcome,[6],inactive
same,outcome,[7],inactive
same,outcome,[8],inactive
same,outcome,[9],inactive
same,outcome,[10],inactive
same,outcome,[11],inactive
same,outcome,[12],inactive
same,outcome,[13],inactive
same,potentiation,[14],97.2% (active)
same,outcome,[15],inactive
same,outcome,[16],inactive
O=C(NCCNC1CCC(c2ccccc2)CC1)c1cccs1 (stereo not given),activation,[1],169% (active)
same,activation,[2],95% (active)
same,outcome,[3],inactive
same,outcome,[4],inactive
same,outcome,[5],inactive
same,outcome,[6],inactive
same,outcome,[17],inactive
same,outcome,[8],inactive
same,outcome,[9],inactive
same,activation,[10],66% (active)
same,outcome,[11],inactive
same,activation,[12],103% (active)
same,outcome,[13],inactive
same,outcome,[14],inactive
same,outcome,[15],inactive
same,outcome,[16],inactive
O=S(=O)(NCCc1csc(-c2ccccc2)n1)c1cccnc1,activation,[1],93% (active)
same,outcome,[2],inactive
same,outcome,[3],inactive
same,outcome,[4],inactive
same,outcome,[5],inactive
same,outcome,[6],inactive
same,outcome,[17],inactive
same,outcome,[8],inactive
same,outcome,[9],inactive
same,activation,[10],59% (active)
same,outcome,[11],inactive
same,activation,[12],26.7% (active)
same,outcome,[13],inactive
same,outcome,[14],inactive
same,outcome,[15],inactive
same,outcome,[16],inactive
COc1ccc2c(Cl)c(-c3nnc(SCC(=O)c4ccccc4)n3C)sc2c1,outcome,[1],inactive
same,outcome,[2],inactive
same,outcome,[3],inactive
same,outcome,[4],inactive
same,outcome,[5],inactive
same,outcome,[6],inactive
same,outcome,[17],inactive
same,outcome,[8],inactive
same,outcome,[9],inactive
same,activation,[10],35.5% (active)
same,outcome,[11],inactive
same,outcome,[12],inactive
same,outcome,[13],inactive
same,outcome,[14],inactive
same,outcome,[15],inactive
same,outcome,[16],inactive
Cc1ccc(NC(=O)NCC(c2ccccc2)N(C)C)cc1 (stereo not given),activation,[1],107% (active)
same,activation,[2],136% (active)
same,outcome,[3],inactive
same,outcome,[4],inactive
same,outcome,[5],inactive
same,outcome,[6],inactive
same,outcome,[17],inactive
same,outcome,[8],inactive
same,outcome,[9],inactive
same,activation,[10],38.5% (active)
same,outcome,[11],inactive
same,outcome,[12],inactive
same,outcome,[13],inactive
same,outcome,[14],inactive
same,outcome,[15],inactive
same,outcome,[16],inactive
CCOc1ccc(CN2CCNC(=O)C2CC(=O)NCCc2ccccn2)cc1 (stereo not given),activation,[1],145% (active)
same,outcome,[2],inactive
same,outcome,[3],inactive
same,outcome,[4],inactive
same,outcome,[5],inactive
same,outcome,[6],inactive
same,outcome,[17],inactive
same,outcome,[8],inactive
same,outcome,[9],inactive
same,outcome,[10],inactive
same,outcome,[11],inactive
same,activation,[12],49% (active)
same,outcome,[13],inactive
same,outcome,[14],inactive
same,outcome,[15],inactive
same,outcome,[16],inactive
COC(=O)C1CCN(Cc2cn(-c3ccccc3)nc2-c2ccc3c(c2)OCO3)CC1,outcome,[1],inactive
same,outcome,[2],inactive
same,outcome,[3],inactive
same,outcome,[4],inactive
same,outcome,[5],inactive
same,outcome,[6],inactive
same,outcome,[17],inactive
same,outcome,[8],inactive
same,outcome,[9],inactive
same,activation,[10],45% (active)
same,outcome,[11],inactive
same,outcome,[12],inactive
same,outcome,[13],inactive
same,outcome,[14],inactive
same,outcome,[15],inactive
same,outcome,[16],inactive
CCn1cc(CNCc2cn(-c3ccccc3C)nc2-c2ccc(OC)c(F)c2)cn1,activation,[1],163% (active)
same,activation,[2],74% (active)
same,outcome,[3],inactive
same,outcome,[4],inactive
same,outcome,[5],inactive
same,outcome,[6],inactive
same,outcome,[17],inactive
same,outcome,[8],inactive
same,outcome,[9],inactive
same,outcome,[10],inactive
same,outcome,[11],inactive
same,outcome,[12],inactive
same,outcome,[13],inactive
same,outcome,[14],inactive
same,outcome,[15],inactive
same,outcome,[16],inactive
CCOC(=O)C1(Cc2ccccc2)CCN(Cc2cccn2-c2cccnc2)CC1,activation,[1],55% (active)
same,outcome,[2],inactive
same,outcome,[3],inactive
same,outcome,[4],inactive
same,outcome,[5],inactive
same,outcome,[6],inactive
same,outcome,[17],inactive
same,outcome,[8],inactive
same,outcome,[9],inactive
same,activation,[10],89% (active)
same,outcome,[11],inactive
same,outcome,[12],inactive
same,outcome,[13],inactive
same,outcome,[14],inactive
same,outcome,[15],inactive
same,outcome,[16],inactive
CCN1/C(=C\c2ccc3cc(C)ccc3[n+]2CC)Sc2cc(C)c(C)cc21,activation,[1],177% (active)
same,outcome,[2],inactive
same,outcome,[3],inactive
same,potentiation,[4],59% (active)
same,outcome,[5],inactive
same,outcome,[6],inactive
same,outcome,[17],inactive
same,outcome,[8],inactive
same,outcome,[9],inactive
same,outcome,[10],inactive
same,outcome,[11],inactive
same,activation,[12],66.7% (active)
same,outcome,[13],inactive
same,potentiation,[14],41.7% (active)
same,activation,[15],152% (active)
same,activation,[16],1520% (active)
COc1ccc2nc(SCCN(C)C)[nH]c2c1,activation,[1],108% (active)
same,activation,[2],87% (active)
same,outcome,[3],inactive
same,outcome,[4],inactive
same,outcome,[5],inactive
same,outcome,[6],inactive
same,outcome,[17],inactive
same,outcome,[8],inactive
same,outcome,[9],inactive
same,outcome,[10],inactive
same,outcome,[11],inactive
same,activation,[12],35.7% (active)
same,outcome,[13],inactive
same,outcome,[14],inactive
same,outcome,[15],inactive
same,outcome,[16],inactive
COc1ccc(C(=O)C2CCCN(C3Cc4ccccc4C3)C2)cc1OC (stereo not given),activation,[1],128% (active)
same,outcome,[2],inactive
same,outcome,[3],inactive
same,outcome,[4],inactive
same,outcome,[5],inactive
same,outcome,[6],inactive
same,outcome,[17],inactive
same,outcome,[8],inactive
same,outcome,[9],inactive
same,activation,[10],81.5% (active)
same,outcome,[11],inactive
same,activation,[12],110% (active)
same,outcome,[13],inactive
same,outcome,[14],inactive
same,outcome,[15],inactive
same,outcome,[16],inactive
O=C(CC1C(=O)NCCN1Cc1ccccc1C(F)(F)F)NCCc1ccccn1 (stereo not given),activation,[1],106% (active)
same,outcome,[2],inactive
same,outcome,[3],inactive
same,outcome,[4],inactive
same,outcome,[5],inactive
same,outcome,[6],inactive
same,outcome,[17],inactive
same,outcome,[8],inactive
same,outcome,[9],inactive
same,outcome,[10],inactive
same,outcome,[11],inactive
same,activation,[12],26.7% (active)
same,outcome,[13],inactive
same,outcome,[14],inactive
same,outcome,[15],inactive
same,outcome,[16],inactive
Cc1cccc(OCCOCCN2CCNCC2)c1C,activation,[1],167% (active)
same,activation,[2],69% (active)
same,outcome,[3],inactive
same,outcome,[4],inactive
same,outcome,[5],inactive
same,outcome,[6],inactive
same,outcome,[17],inactive
same,outcome,[8],inactive
same,outcome,[9],inactive
same,activation,[10],35% (active)
same,outcome,[11],inactive
same,activation,[12],65.6% (active)
same,outcome,[13],inactive
same,outcome,[14],inactive
same,outcome,[15],inactive
same,outcome,[16],inactive
O=C(Nc1ccc(Cl)cc1)N1CCC(c2nc(-c3cccs3)no2)CC1,activation,[1],158% (active)
same,outcome,[2],inactive
same,outcome,[3],inactive
same,outcome,[4],inactive
same,outcome,[5],inactive
same,outcome,[6],inactive
same,outcome,[17],inactive
same,outcome,[8],inactive
same,outcome,[9],inactive
same,outcome,[10],inactive
same,outcome,[11],inactive
same,activation,[12],46.6% (active)
same,outcome,[13],inactive
same,outcome,[14],inactive
same,outcome,[15],inactive
same,outcome,[16],inactive
